Several values for one entry are separate records, joined by “and”; a condition that tells them apart may be missing. Equal values may be shown once. About 2,000 (36%) of roughly 5,500 compounds were called active. Another 18% or so got no clear call; they are omitted. Rule as the data show it: active = normalized growth mostly below about 0.91 (no sharp cut-off); inconclusive = no clear call, values can overlap the other calls; inactive = mostly above about 0.92. The list shows a part of the results.
Test: chemical genetic growth profiling, strain panel (AID 1159580);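 also: tested at 20 µM; growth read once vehicle control cultures reached saturation at 30 °C; 1 = growth at the plate median or of vehicle wells; lower values mean less growth of the strain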
Details: S. cerevisiae deletion strains, growth OD

Measured: normalized growth

Cc1[nH]c2ccccc2c1CN(C)C
inactive: locus YAL021C, strain ccr4, active compounds read low 1.01 | locus YAL026C, strain drs2, active compounds read low 1.03 | locus YAL030W, strain snc1, active compounds read low 1.02 | locus YBL061C, strain skt5, active compounds read low 1.02 | locus YBR009C, strain hhf1, active compounds read low 1.02 | locus YBR021W, strain FUR4, active compounds read low 0.951 | locus YBR023C, strain chs3, active compounds read low 1.02 | locus YBR171W, strain sec66, active compounds read low 1.02 | locus YBR229C, strain ROT2, active compounds read low 0.998 | locus YBR231C, strain swc5, active compounds read low 1.02 | locus YBR279W, strain paf1, active compounds read low 1.01 | locus YCL011C, strain gbp2, active compounds read low 1.02 | locus YCL016C, strain dcc1, active compounds read low 1.01 | locus YCL029C, strain bik1, active compounds read low 0.986 | locus YCL069W, strain vba3, active compounds read low 1.01 | locus YCR088W, strain abp1, active compounds read low 1.02 | locus YDL005C, strain med2, active compounds read low 1.03 | locus YDL035C, strain GPR1, active compounds read low 1.01 | locus YDL040C, strain nat1, active compounds read low 1.02 | locus YDL074C, strain BRE1, active compounds read low 1 | locus YDL101C, strain DUN1, active compounds read low 1.01 | locus YDL134C, strain PPH21, active compounds read low 1.02 | locus YDL185W, strain tfp1, active compounds read low 1.01 | locus YDL192W, strain arf1, active compounds read low 0.983 | locus YDR001C, strain nth1, active compounds read low 1.01 | locus YDR069C, strain doa4, active compounds read low 1.02 | locus YDR101C, strain arx1, active compounds read low 0.968 | locus YDR137W, strain rgp1, active compounds read low 1.03 | locus YDR150W, strain NUM1, active compounds read low 1.01 | locus YDR159W, strain sac3, active compounds read low 1.05 | locus YDR162C, strain NBP2, active compounds read low 1.07 | locus YDR195W, strain ref2 1.03 | locus YDR297W, strain sur2, active compounds read low 1.02 | locus YDR318W, strain mcm21, active compounds read low 0.995 | locus YDR334W, strain swr1, active compounds read low 1.01 | locus YDR335W, strain msn5, active compounds read low 1.01 | locus YDR388W, active compounds read low 0.993 | locus YDR392W, strain spt3, active compounds read low 1.03 | locus YDR502C, strain sam2, active compounds read low 0.987 | locus YEL003W, strain gim4, active compounds read low 1.01 | locus YEL037C, strain rad23, active compounds read low 1.01 | locus YEL061C, strain CIN8 (second series), active compounds read low 1.03 | locus YEL061C, strain CIN8, active compounds read low 1.02 | locus YER015W, strain faa2, active compounds read low 1.01 | locus YER016W, strain bim1, active compounds read low 1.01 | locus YER110C, active compounds read low 0.984 | locus YER111C, strain swi4, active compounds read low 1.03 | locus YER155C, strain BEM2, active compounds read low 0.983 | locus YER167W, strain BCK2, active compounds read low 1 | locus YFR010W, strain ubp6, active compounds read low 1.01 | locus YGL078C, strain dbp3, active compounds read low 1.01 | locus YGL086W, strain mad1, active compounds read low 0.996 | locus YGL167C, strain pmr1, active compounds read low 1.04 | locus YGL173C, strain kem1, active compounds read low 1.03 | locus YGL227W, strain vid30, active compounds read low 1.01 | locus YGL240W, strain doc1, active compounds read low 1.01 | locus YGL248W, strain PDE1, active compounds read low 1.03 | locus YGL253W, strain hxk2, active compounds read low 1.02 | locus YGR135W, strain pre9, active compounds read low 0.995 | locus YGR229C, strain SMI1, active compounds read low 1.06 | locus YGR252W, strain gcn5, active compounds read low 0.908 | locus YHR013C, strain ard1, active compounds read low 1.03 | locus YHR027C, strain rpn1, active compounds read low 1.03 | locus YHR030C, strain SLT2, active compounds read low 1 and 0.988 | locus YHR079C, strain IRE1 (second series), active compounds read low 0.995 | locus YHR079C, strain IRE1, active compounds read low 0.982 | locus YHR094C, strain hxt1, active compounds read low 0.989 | locus YHR129C, strain ARP1, active compounds read low 1.01 | locus YHR142W, strain chs7, active compounds read low 1.03 | locus YHR200W, strain rpn10, active compounds read low 0.991 | locus YIL066C, strain RNR3, active compounds read low 1.02 | locus YIL073C, strain SPO22, active compounds read low 1.02 | locus YIL125W, strain kgd1, active compounds read low 1.01 | locus YIR030C, strain dcg1, active compounds read low 0.99 | locus YJL092W, strain hpr5, active compounds read low 1.01 | locus YJL095W, strain BCK1 (second series), active compounds read low 1.02 | locus YJL095W, strain BCK1, active compounds read low 1.06 and 0.973 | locus YJL115W, strain asf1, active compounds read low 1.02 | locus YJL129C, strain trk1, active compounds read low 1.03 | locus YJL134W, strain LCB3, active compounds read low 0.994 | locus YJL154C, strain vps35, active compounds read low 1.02 | locus YJL164C, strain tpk1, active compounds read low 1.01 | locus YJL166W, strain qcr8, active compounds read low 1.02 | locus YJL168C, strain set2, active compounds read low 0.993 | locus YJL187C, strain SWE1 (second series), active compounds read low 1.01 | locus YJL187C, strain SWE1, active compounds read low 1.02 | locus YJR043C, strain POL32, active compounds read low 0.995 | locus YJR066W, strain TOR1, active compounds read low 0.906

Reference: PubChem BioAssay AID1159580 (chemical genetic matrix, 2015)
